38 molecules from PubChem BioAssay (Tox21) can be followed below.

Records with an inconclusive call do not appear. A call without a number means that no potency is given here. A number with no mark means an inactive call. Active and inactive are the calls of the source. The call rests on the fitted dose curve; in most records, active means well fitted activation curve with a large enough effect in the repeat runs; inconclusive means weak or mixed curves; inactive means flat fitted curve, though single readings scatter.

The nature of the assay: A CellTox Green Cytotoxicity Assay to monitor cytotoxicity in HEK293 cells - 24 hour (AID 1224875). Further: nearly all actives have a fitted effect of over 45% in size. Conditions: CellTox Green fluorescence; series mostly up to 76.8 µM; activity change: at the top concentration. Summed up:
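Dead-cell fluorescence measured kinetically: asymmetric cyanine dye, HEK293, 600 cells/well, 5 h settle, 23 nL cpd/DMSO, 37 C, reads 0–40 h every 8 h.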
For the molecule `CCCCN(CCCC)CCCC`, the Potency result is “inactive”. Same read-out and setting: the entry for `CCOC(=O)NNc1nncc2ccccc12` is “inactive”; for `C[Si](O[Si](C)(C)C)O[Si](C)(C)C` it is “inactive”; for `N[C@@H](Cc1cc(I)c(Oc2cc(I)c(O)c(I)c2)c(I)c1)C(=O)O` it is “inactive”. Same read-out and setting: the value for `O=C(O)c1ccccc1C(c1ccc(O)cc1)c1ccc(O)cc1` was “inactive”; that for `CCCCCCCCC/C=C/CC1CC(=O)OC1=O` (stereo not drawn) was “inactive”; that for `C#C[C@]1(O)CC[C@H]2[C@@H]3CCC4=CC(=O)CC[C@@H]4[C@H]3CC[C@@]21C` was “inactive”. Still for that read-out and setting: the entry for `CCCCCC(N)=O` is “inactive”; for `O=C(O)c1ccc(C(=O)O)cc1` it is “inactive”; for `CC1CCC(C(C)C)C(O)C1` (stereo not drawn) it is “inactive”.

For the molecule `CC1CCC2CC1C2(C)C` (stereo not drawn), the Potency entry is “inactive”. Consider `CSCCC=O`, for which the Potency entry was “inactive”.

Consider `OCCOCCOCCO`, for which the Potency result was “inactive”. Turning to `O=c1[nH]nnc2ccccc12`, the Potency result was “inactive”. Still for that read-out and setting: the value for `CC(=O)CC(=O)Nc1ccccc1C` was “inactive”; that for `CN(C)CCC(c1ccccc1)c1ccccn1` (stereo not drawn) was “inactive”.

For the molecule `CCCCCC/C(C=O)=C\c1ccccc1`, the Potency result was “inactive”. On to `Nc1ccccc1[N+](=O)[O-]`, for which the Potency result was “inactive”.

For `C=C(C)C(=O)O[C@H]1C[C@@H]2CC[C@@]1(C)C2(C)C`, the Potency result is “inactive”. Turning to `OCC(CO)(CBr)CBr`, the “activity change” value is -11.1%. As to `CC(=O)Nc1ccccc1`, the Potency entry was “inactive”.

Turning to `CCCCOC(=O)COc1ccc(Cl)cc1Cl`, the Potency result is “inactive”. Take `CCCCC(CC)COC(=O)CCCCC(=O)OCC(CC)CCCC` (stereo not drawn): the Potency entry was “inactive”.

`C[C@H]1C[C@H]2[C@@H]3CCC4=CC(=O)C=C[C@]4(C)[C@@]3(F)[C@@H](O)C[C@]2(C)[C@@]1(O)C(=O)CO`: the Potency entry was “inactive”. For `O=P(OC(CCl)CCl)(OC(CCl)CCl)OC(CCl)CCl`, the Potency entry is “inactive”. With `Cc1ccc(N(C)C)cc1`, the Potency entry was “inactive”. In the case of `COc1ccc(NC(C)=O)cc1N`, the Potency result is “inactive”. On the same count and under the same terms, the entry for `C/C=C1/CC2C=CC1C2` (stereo not drawn) is “inactive”; for `C#CCN(C)Cc1ccccc1` it is “inactive”. On the same count and under the same terms, the entry for `C=C(C)C(=O)OCCOCCOCCOC(=O)C(=C)C` is “inactive”; for `CC(C)CC(=O)CC(C)C` it is “inactive”; for `CCC(O)OCCCOC` (stereo not drawn) it is “inactive”. `OCc1cccnc1`: the Potency result is “inactive”. In the case of `CC1=CCC2CC1C2(C)C` (stereo not drawn), the Potency entry was “inactive”. For the molecule `O=C(O)c1ccc2c(c1)C(=O)OC2=O`, the “activity change” value is 0.0904%. As for `CCCCCOC(C)=O`, the Potency entry was “inactive”.

With `O=C=NCCCCCCN=C=O`, the Potency entry is “inactive”. Regarding `CCc1ccc(CCOc2ccc(CC3SC(=O)NC3=O)cc2)nc1` (stereo not drawn), the Potency result was “inactive”.
